Source: PubChem BioAssay (several laboratories)
GIRK2 act: Activates human GIRK2-containing potassium channels | P48051 | HEK293 GIRK2/NPY4 cells, thallium flux fluorescence | activation (% efficacy), % for hits at 75 µM | 34,000 tested, under 10 active | AID 1259324;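 active means primary screen hit, no activity in plain HEK293 cells, and in GIRK2-only cells above 5% efficacy rising with concentration; inactive means the rest, including fluorescent compounds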;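 further: efficacy is normalized control-subtracted fluorescence 15 s after thallium addition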
Target sequence (P48051 whole entry, looked up): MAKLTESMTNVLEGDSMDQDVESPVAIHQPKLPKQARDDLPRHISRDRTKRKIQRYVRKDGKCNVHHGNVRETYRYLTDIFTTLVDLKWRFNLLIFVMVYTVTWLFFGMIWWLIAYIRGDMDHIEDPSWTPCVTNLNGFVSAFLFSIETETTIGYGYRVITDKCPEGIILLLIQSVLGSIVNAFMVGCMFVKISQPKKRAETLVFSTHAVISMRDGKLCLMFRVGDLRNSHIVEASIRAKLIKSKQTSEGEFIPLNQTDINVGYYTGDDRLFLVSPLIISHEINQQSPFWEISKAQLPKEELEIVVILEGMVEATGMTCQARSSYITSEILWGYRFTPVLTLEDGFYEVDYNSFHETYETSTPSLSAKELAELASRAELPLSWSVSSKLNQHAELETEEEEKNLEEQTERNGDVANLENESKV
GluA2 TARP mod: GluA2-stargazin AMPA receptor complex modulation | O88602+P19491 | calls only at 30 µM | HEK293 GluA2+stargazin, membrane potential dye (FDSS), glutamate EC50; hits were called plate by plate, in both directions | AID 1259245 | 3.5% of 40,000 active;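 active means any of four per-well response measures lying three or more SD from its plate-wide compound average, in either direction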
The depositor's hits bear a star; i = inactive; x = no result given; + = active, no number. Many of the other results were omitted from the sample, so hits are more common in it than they were.

SMILES	GIRK2 act	GluA2 TARP mod
COc1ccc(OCCCC(=O)Nc2cccc(Br)c2)cc1	i	i
COc1ccc(-n2c(C)cn3c4c(=O)n(CC(=O)OCc5ccccc5)c(=O)n(C)c4nc23)cc1	x	i
CC(C)c1cc(=O)n2c(n1)SCC2CC(=O)NCc1cccs1 (stereo unspecified)	i	i
COc1cccc2cc(C(=O)Nc3nnc(-c4cc(C)n(C)n4)o3)oc12	i	+
Cc1nc(NCC2CCCO2)nc(NC2CCCCC2)c1[N+](=O)[O-] (stereo unspecified)	i	+
CCOc1ccc(N2CCn3c2nn(CC(=O)Nc2ccc(F)cc2F)c(=O)c3=O)cc1	i	i
O=S(=O)(Cc1cccc(F)c1)NCC(O)c1ccc(C(F)(F)F)cc1 (stereo unspecified)	i	+
O=C1c2cc(NC(=O)C3(c4cccs4)CCCC3)ccc2OCCC2CCCCN12 (stereo unspecified)	i	+
CC(Sc1ncc(-c2cccc(Br)c2)o1)C(=O)NCc1ccccc1 (stereo unspecified)	i	x
Cc1ccc(C)c(S(=O)(=O)Nc2ccc(C(=O)NCCc3ccccc3)cc2)c1	x	i
Cc1ccc2nc3c(cc(C(=O)NCC(=O)OC(C)C)n3Cc3ccccc3)c(=O)n2c1	i	i
CSc1ccccc1C(=O)NCC1CCN(C(=O)c2ccccc2F)CC1	i	i
Cc1ccc(-n2ccnc2N2CCN(C(=O)c3ccc4ccccc4c3)CC2)cc1	i	i
COc1ccc(C(CNC(=O)c2ccccc2Br)N2CCOCC2)cc1 (stereo unspecified)	i	+
CCOc1ccc2nc(N(Cc3ccccc3)C(=O)c3ccno3)sc2c1	i	i
Cc1nc(C)c(C(=O)N2CCN(c3ccc(N(C)C)nn3)CC2)s1	i	+
CCOc1cc(/C=C/c2ccc3cccc(O)c3n2)ccc1OC	x	+
O=C(Cc1cccc2ccccc12)NCC(c1cccs1)N1CCOCC1 (stereo unspecified)	i	i
COc1ccc(CCC(=O)Nc2ccc3c(c2)N(S(=O)(=O)c2ccc(F)cc2)CCC3)cc1	x	i
Cc1cc(C(=O)NCCn2nc(-c3cccs3)n(C)c2=O)c(C)o1	i	i
COc1cccc(C(=O)Nc2ccc3c(c2)CCC(=O)N3)c1OC	x	i
CCOc1ccc(NC(=O)Cn2cc(OC)c(=O)cc2CSc2nccc(C)n2)cc1	i	i
COc1ccc(Cl)cc1C(=O)NC1CNC(=O)C1 (stereo unspecified)	i	x
COc1ccc(C)cc1NC(=O)C(=O)NCCCN1CCOC(c2ccccc2)C1 (stereo unspecified)	i	x
CS(=O)(=O)N1CCC(C(=O)Nc2nc3ccc(Cl)cc3s2)CC1	i	x
SMILES	GIRK2 act	GluA2 TARP mod
N#C/C(=C\c1cccs1)c1nc2ccccc2s1	x	+
COc1ccc(S(=O)(=O)NCC2CCCO2)cc1N(C)S(=O)(=O)c1ccccc1 (stereo unspecified)	x	i
COc1ccc(N2CCN(C(=O)C(=O)NC3CCCC3)CC2)cc1	x	i
O=C(Nc1ccc2c(c1)OCCO2)c1cc2c(=O)n3ccccc3nc2n1Cc1ccccc1	i	i
CC(=O)Nc1cccc(NC(=O)CCc2csc(NC(=O)c3ccco3)n2)c1	i	i
CN1CCN(c2nc3c(c(=O)n(C)c(=O)n3C)n2CC(O)COc2ccccc2)CC1 (stereo unspecified)	x	+
COc1ccc(/C=C/c2nc3ccccc3s2)cc1S(=O)(=O)N1CCCCC1	x	+
O=C(C1CC1)N1CCN(Cc2nnnn2-c2ccc(F)c(F)c2)CC1	i	i
COCC(=O)NCC1CC(=O)N(c2ccc(C)cc2)C1 (stereo unspecified)	i	i
COc1ccc(-c2noc(CSc3nc4ccccc4c(=O)n3C(C)C)n2)cc1OC	i	i
O=C(/C=C/c1ccco1)N1CCN(c2ccc(-c3cccnc3)nn2)CC1	i	i
CSc1ccc(CNC(=O)CSc2nc(-c3sc(-c4ccccc4)nc3C)cc(=O)[nH]2)cc1	i	x
O=C(Nc1nnc(Cc2cccs2)o1)c1ccco1	i	i
CCOc1ccccc1NC(=O)c1ccc(=O)n(Cc2ccccc2Cl)c1	i	+
COc1ccccc1-c1ccc(N2CCC(C(=O)N3CCc4ccccc43)CC2)nn1	i	i
CCCOc1ccc(/C=C/C(=O)Nc2ccc(OC)c(Cl)c2)cc1	x	i
Cc1ccc(-c2csc(NC(=O)c3ccc(S(=O)(=O)C(C)C)cc3)n2)cc1	x	i
Cc1nnc(NC(=O)c2ccc(S(=O)(=O)Nc3ccc(OC(F)(F)F)cc3)o2)s1	i	i
O=C(CN1CCC(c2nnc(-c3ccc(F)cc3)o2)CC1)Nc1cccc(Cl)c1Cl	i	i
CC(C)c1nnc(C2CCN(S(=O)(=O)c3cccnc3)CC2)o1	i	i
CC1CC(C)CN(Cc2nc3c(c(=O)n(C)c(=O)n3C)n2CC(=O)C(C)(C)C)C1 (stereo unspecified)	i	+
CN(C)S(=O)(=O)c1ccc2nc(NC(=O)C3CCCCN3S(C)(=O)=O)sc2c1 (stereo unspecified)	i	i
CCN1CC(c2nc3ccccc3n2Cc2c(Cl)cccc2Cl)CC1=O (stereo unspecified)	x	+
Cc1cc(N2CCN(C(=O)COc3ncccn3)CC2)nc(N2CCCCC2)n1	i	x
COc1ccc(Nc2cc(C)nc(-n3cc([N+](=O)[O-])cn3)n2)cc1Cl	i	+
SMILES	GIRK2 act	GluA2 TARP mod
Cc1c(NS(=O)(=O)c2cccc(S(C)(=O)=O)c2)c(=O)n(-c2ccccc2)n1C	i	x
CCOC(=O)N1CCN(C(=O)Cn2nc(-c3ccc(OC)c(OC)c3)ccc2=O)CC1	i	i
CN(c1ccc(F)cc1)S(=O)(=O)c1ccsc1-c1nc(-c2ccc(F)cc2)no1	i	i
COc1ccccc1CNC(=O)C1CCN(c2ccc(-c3ccc(F)cc3)nn2)CC1	i	i
COCCCNC(=O)C(=O)Nc1ccc([N+](=O)[O-])cc1	x	+
COc1ccc(SCCC(=O)Nc2nc3ccc(C)cc3s2)cc1	i	i
CC(C)(C)N1CC(c2nc3ccccc3n2Cc2ccc(Cl)cc2)CC1=O (stereo unspecified)	x	i
COc1cccc(COc2coc(C(=O)Nc3ccc(C)c(F)c3)cc2=O)c1	i	i
OC(COc1ccc2cc(Br)ccc2c1)CN1CCN(c2ccccn2)CC1 (stereo unspecified)	x	+
COc1ccc(S(=O)(=O)NCCOc2ccc(-c3ccc(F)cc3)nn2)cc1	i	i
Cc1nc(NCCNC(=O)Nc2ccc(C)c(F)c2)cc(-n2cccn2)n1	i	i
Cc1nc2ccc(NC(=O)c3cccc(S(=O)(=O)C(C)C)c3)cc2s1	i	i
Cc1c(C)n2c3c(=O)n(Cc4ccc(F)cc4)c(=O)n(C)c3nc2n1CCCN(C)C	i	+
CCOC(=O)N1CCC(NC(=O)c2ccc(NC(=O)Cn3c(C)cc(C)c(C#N)c3=O)cc2)CC1	i	i
CSc1ccccc1CN1CCC(CNC(=O)C(=O)Nc2ccccc2Cl)CC1	i	+
COc1ccc(-c2ccc(N3CCC(C(=O)N4CCN(C)CC4)CC3)nn2)cc1	i	i
O=C(CC1SC(=O)N(Cc2ccccc2)C1=O)Nc1ccc([N+](=O)[O-])cc1 (stereo unspecified)	i	+
COc1ccc(OC)c(-c2ccc(N3CCN(C(=O)C(F)(F)F)CC3)nn2)c1	i	i
CC(=O)OC(COc1ccc(N(C)C(C)=O)cc1)Cn1c2ccccc2c2ccccc21 (stereo unspecified)	i	+
COc1cc2cc(CNc3ccccc3)c(=O)n(CC(=O)Nc3cccc(Cl)c3C)c2cc1OC	x	+
Cc1ccc(-c2ccc(=O)n(CCCC(=O)N3c4ccccc4CC3C)n2)cc1 (stereo unspecified)	i	+
